Each structure is given as a SMILES string. Inconclusive results are not listed. Entries that show only a call come without a potency. A number with no mark means an inactive call. The source made the active and inactive calls. The call rests on the fitted dose curve; in most records, active means well fitted activation curve with a large enough effect in the signal ratio, with a control signal flat; inconclusive means small, poorly fitted or top-dose-only effect, or a change in a side signal; inactive means flat fitted curve, though single readings scatter; the % refers to the signal ratio.

In PubChem BioAssay AID933 (National Center for Advancing Translational Sciences (NCATS), 2009) one finds Potency and activation data, which are given here for 35 compounds.
Potency means the concentration at half of the fitted maximal effect.

The target of this assay is Thyrotropin receptor (Homo sapiens) (UniProt P16473). Description: Secondary Concentration-Response Assay for Agonists of the Thyroid Stimulating Hormone Receptor: HTRF Activity Detection. The following applies: HEK293-TSHR cells, cAMP HTRF ratio, 30 min; series mostly up to 91.7 µM. A digest of the protocol: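 cAMP accumulation was detected by antibody-based HTRF, excitation 330 nm, emissions 615 and 660 nm. Compounds acted for 30 min at room temperature on stably TSHR-transfected HEK 293 cells, with phosphodiesterase inhibitor RO 20-1724 (100 uM) in the medium.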
Sequence of Thyrotropin receptor (Homo sapiens) (P16473 whole entry, looked up): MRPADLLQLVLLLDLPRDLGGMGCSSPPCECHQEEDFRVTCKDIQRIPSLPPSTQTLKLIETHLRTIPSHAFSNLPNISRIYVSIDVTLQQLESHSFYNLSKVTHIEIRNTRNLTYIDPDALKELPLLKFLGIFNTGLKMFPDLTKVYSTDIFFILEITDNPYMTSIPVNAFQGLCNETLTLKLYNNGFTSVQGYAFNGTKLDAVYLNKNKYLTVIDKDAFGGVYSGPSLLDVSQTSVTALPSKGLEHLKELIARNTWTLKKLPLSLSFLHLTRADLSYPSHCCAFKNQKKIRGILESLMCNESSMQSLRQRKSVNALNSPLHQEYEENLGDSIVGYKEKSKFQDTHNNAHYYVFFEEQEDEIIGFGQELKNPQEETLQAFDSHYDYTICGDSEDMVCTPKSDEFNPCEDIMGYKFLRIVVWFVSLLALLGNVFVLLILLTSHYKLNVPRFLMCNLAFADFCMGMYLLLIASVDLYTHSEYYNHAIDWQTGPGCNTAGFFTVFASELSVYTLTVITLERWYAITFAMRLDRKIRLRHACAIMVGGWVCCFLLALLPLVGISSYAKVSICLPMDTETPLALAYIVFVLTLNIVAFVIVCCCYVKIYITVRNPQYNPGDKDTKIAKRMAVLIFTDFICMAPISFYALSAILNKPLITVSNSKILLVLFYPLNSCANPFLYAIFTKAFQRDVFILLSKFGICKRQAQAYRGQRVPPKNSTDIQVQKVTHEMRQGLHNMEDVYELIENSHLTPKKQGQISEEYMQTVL
(TR-FRET usually uses a lanthanide donor and a delayed reading to cut background.)
For the compound `COc1ccc(C2Nc3ccc(Cl)cc3C(=O)N2Cc2ccccc2)cc1COc1ccc(NC(C)=O)cc1` (stereo not given), the Potency was 14.1 µM (active).

With `O=C1c2ccccc2NC(c2ccccc2OCc2ccccc2)N1Cc1ccco1` (stereo not given), the Potency result is “inactive”.

Consider `COc1ccc(C2Nc3ccccc3C(=O)N2CC(C)(C)C)cc1COc1ccc(NC(C)=O)cc1` (stereo not given), for which the Potency entry is “inactive”.

With `COc1ccc(C2Nc3ccccc3C(=O)N2Cc2ccco2)cc1COc1ccc([N+](=O)[O-])c(C)c1` (stereo not given), the Potency entry is “inactive”.

For the compound `COc1cc(C2Nc3ccccc3C(=O)N2c2ccc(Cl)cc2)c(Cl)cc1OCC(=O)O` (stereo not given), the Potency entry is “inactive”.

Regarding `CCOc1ccc(S(=O)(=O)NCc2ccccc2Cl)cc1C(N)=O`, the Potency entry is “inactive”.

On to `COc1ccc(C2Nc3ccccc3C(=O)N2Cc2ccco2)cc1COc1ccc([N+](=O)[O-])cc1` (stereo not given), for which the Potency entry is “inactive”.

As to `COc1ccc(-c2ccc(-c3noc(C)n3)c(OC)n2)cc1`, the activation was -0.214% [at 0.00035 µM].

As for `CC1(c2ccccn2)Nc2ccccc2-c2nc3ccccc3n21` (stereo not given), the activation was -0.34% [at 0.00035 µM].

`COc1ccc(C2Nc3ccccc3C(=O)N2Cc2ccco2)cc1CN1C(=O)c2ccccc2C1=O` (stereo not given): the Potency entry is “inactive”.

`COc1ccc(CNCc2ccccc2)cc1COc1ccc(NC(C)=O)cc1`: the Potency entry is “inactive”.

Take `COc1ccc(/C=N/n2cncn2)cc1COc1ccc(NC(C)=O)cc1`: the Potency entry was “inactive”.

Take `COc1ccc(-c2nc3ccc(NC(=O)COC(C)=O)cc3c(=O)n2Cc2ccccc2)cc1COc1ccc(NC(C)=O)cc1`: the Potency entry was “inactive”.

In the case of `COc1ccc(C2Nc3ccccc3C(=O)N2Cc2ccc(C(F)(F)F)cc2)cc1COc1ccc(NC(C)=O)cc1` (stereo not given), the Potency result was “inactive”.

With `O=C(CN(Cc1ccc(F)cc1)S(=O)(=O)c1ccccc1)N1CCCCC1`, the activation was 0.34% [at 0.00035 µM].

As to `COc1ccc(CN(Cc2ccccc2)C(=O)c2ccno2)cc1COc1ccc(NC(C)=O)cc1`, the Potency result is “inactive”.

As for `CC(=O)Nc1ccc(S(=O)(=O)N(C)c2ccccc2)cc1`, the activation was -0.796% [at 0.00035 µM].

For `COc1ccc(C2Nc3ccccc3C(=O)N2Cc2ccccc2)cc1COc1ccc(C#N)cc1` (stereo not given), the Potency result is “inactive”.

In the case of `COc1cccc(OCc2cc(C3Nc4ccccc4C(=O)N3Cc3ccccc3)ccc2OC)c1` (stereo not given), the Potency entry was “inactive”.

With `COc1ccc(-c2nc3ccccc3c(=O)n2Cc2ccccc2)cc1OCc1ccc(NC(C)=O)cc1`, the Potency result is “inactive”.

Turning to `O=C(COC(=O)C12CC3CC(CC(C3)C1)C2)NCC1CCCO1` (stereo not given), the Potency entry was “inactive”.

As for `COc1ccc(C2Nc3ccccc3C(=O)N2Cc2ccc(Cl)cc2)cc1COc1ccc(NC(C)=O)cc1` (stereo not given), the Potency was 3.16 µM (active).

Consider `COc1ccc(CN(Cc2ccccc2)C(=O)c2ccc(NC(C)=O)cc2)cc1COc1ccc(NC(C)=O)cc1`, for which the Potency entry is “inactive”.

As to `O=C1c2ccccc2NC(c2ccccc2)N1Cc1ccco1` (stereo not given), the Potency entry is “inactive”.

As for `COc1ccc(O)c(-c2nc3ccccc3c(=O)n2Cc2ccccc2)c1`, the Potency result was “inactive”.

`Cc1nn(C)c(C)c1S(=O)(=O)N(CC(=O)Nc1nccs1)c1ccc(C(C)C)cc1`: the activation was 0.117% [at 0.00035 µM].

Take `Cc1ccc(S(=O)(=O)N2CCC(C(=O)NCCCN3CCCCCC3)CC2)cc1`: the activation was 0.566% [at 0.00035 µM].

On to `CCOc1cc(C2Nc3ccccc3C(=O)N2c2ccccc2)c(Br)cc1OCC(=O)O` (stereo not given), for which the Potency result is “inactive”.

As for `O=C1c2ccccc2NC(c2cccc(O)c2)N1Cc1ccco1` (stereo not given), the Potency entry is “inactive”.

As to `O=C(c1ccccc1O)N(Cc1ccccc1)Cc1cccs1`, the Potency entry is “inactive”.

Turning to `COc1ccc(/C=N/O)cc1COc1ccc(NC(C)=O)cc1`, the Potency entry was “inactive”.

Regarding `O=C1C2C3CCCC3=C3CCCC3C2C(=O)N1c1ccccc1Cl` (stereo not given), the Potency entry was “inactive”.

As to `COc1cccc(CN2C(=O)c3ccccc3NC2c2ccc(OC)c(COc3ccc(NC(C)=O)cc3)c2)c1` (stereo not given), the Potency was 6.31 µM (active).

For the compound `O=C1c2ccccc2N2C(=O)c3ccccc3[C@H]2N1c1ccccc1`, the Potency entry is “inactive”.

Consider `Cc1cc(=O)[nH]c(SCCOc2ccc3c(c2)CCC3)n1`, for which the activation is 0.323% [at 0.00035 µM].
